Out of some 5,500 compounds screened, about 2,000 (36%) were called active. Roughly 18% stayed inconclusive and do not appear here. The list shows a part of the results. Unmarked numbers belong to inactive results. Cut-off read from the data, not from the text of the source: active = normalized growth mostly below about 0.91 (no sharp cut-off); inconclusive = no clear call, values can overlap the other calls; inactive = mostly above about 0.92.
Test: chemical genetic growth profiling, strain panel (AID 1159580);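 note: tested at 20 µM; growth read once vehicle control cultures reached saturation at 30 °C; 1 = growth at the plate median or of vehicle wells; lower values mean less growth of the strain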
Conditions: growth OD
[1] = S. cerevisiae deletion strains, locus YDL101C, strain DUN1, active compounds read low
[2] = S. cerevisiae deletion strains, locus YHR030C, strain SLT2, active compounds read low
[3] = S. cerevisiae deletion strains, locus YAL013W, strain DEP1, active compounds read low
[4] = S. cerevisiae deletion strains, locus YBR229C, strain ROT2, active compounds read low
[5] = S. cerevisiae deletion strains, locus YDL134C, strain PPH21, active compounds read low
[6] = S. cerevisiae deletion strains, locus YDR150W, strain NUM1, active compounds read low
[7] = S. cerevisiae deletion strains, locus YEL061C, strain CIN8, active compounds read low
[8] = S. cerevisiae deletion strains, locus YGR078C, strain PAC10, active compounds read low
[9] = S. cerevisiae deletion strains, locus YHR087W, strain rtc3, active compounds read low
[10] = S. cerevisiae deletion strains, locus YJR043C, strain POL32, active compounds read low
[11] = S. cerevisiae deletion strains, locus YJR075W, strain HOC1, active compounds read low
[12] = S. cerevisiae deletion strains, locus YLR039C, strain RIC1, active compounds read low
[13] = S. cerevisiae deletion strains, locus YLR058C, strain SHM2 (second series), active compounds read low
[14] = S. cerevisiae deletion strains, locus YLR085C, strain ARP6, active compounds read low
[15] = S. cerevisiae deletion strains, locus YLR262C, strain YPT6, active compounds read low
[16] = S. cerevisiae deletion strains, locus YML094W, strain GIM5, active compounds read low
[17] = S. cerevisiae deletion strains, locus YMR219W, strain ESC1, active compounds read low
[18] = S. cerevisiae deletion strains, locus YMR263W, strain SAP30, active compounds read low
[19] = S. cerevisiae deletion strains, locus YNL153C, strain GIM3, active compounds read low
[20] = S. cerevisiae deletion strains, locus YNL298W, strain CLA4 (second series), active compounds read low
[21] = S. cerevisiae deletion strains, locus YNL322C, strain KRE1, active compounds read low
[22] = S. cerevisiae deletion strains, locus YNR030W, strain Alg12, active compounds read low
[23] = S. cerevisiae deletion strains, locus YPL055C, strain LGE1, active compounds read low
[24] = S. cerevisiae deletion strains, locus YPL241C, strain CIN2, active compounds read low
[25] = S. cerevisiae deletion strains, locus YPR135W, strain CTF4, active compounds read low

SMILES: CCCCCCCC1CCC/C1=N/OC(=O)c1cccs1 (stereo not drawn)
- normalized growth (S. cerevisiae deletion strains, locus YAR019C, strain CDC15, active compounds read low): 1.01
- normalized growth (S. cerevisiae deletion strains, locus YBL105C, strain PKC1, active compounds read low): 1.01
- normalized growth (S. cerevisiae deletion strains, locus YBR135W, strain CKS1, active compounds read low): 1.01
- normalized growth (S. cerevisiae deletion strains, locus YBR136W, strain MEC1, active compounds read low): 1
- normalized growth (S. cerevisiae deletion strains, locus YBR160W, strain CDC28, active compounds read low): 0.997
- normalized growth (S. cerevisiae deletion strains, locus YDL017W, strain CDC7, active compounds read low): 0.995
- normalized growth (S. cerevisiae deletion strains, locus YDL028C, strain MPS1, active compounds read low): 0.999
- normalized growth [1]: 0.973
- normalized growth (S. cerevisiae deletion strains, locus YDL108W, strain KIN28, active compounds read low): 0.996
- normalized growth (S. cerevisiae deletion strains, locus YDL132W, strain cdc53, active compounds read low): 0.991
- normalized growth (S. cerevisiae deletion strains, locus YDL214C, strain PRR2, active compounds read low): 0.965
- normalized growth (S. cerevisiae deletion strains, locus YDR052C, strain DBF4, active compounds read low): 0.983
- normalized growth (S. cerevisiae deletion strains, locus YDR054C, strain cdc34, active compounds read low): 0.989
- normalized growth (S. cerevisiae deletion strains, locus YDR226W, strain ADK1, active compounds read low): 0.996
- normalized growth (S. cerevisiae deletion strains, locus YDR477W, strain SNF1, active compounds read low): 0.957
- normalized growth (S. cerevisiae deletion strains, locus YER123W, strain YCK3, active compounds read low): 0.947
- normalized growth (S. cerevisiae deletion strains, locus YER133W, strain GLC7, active compounds read low): 0.97
- normalized growth (S. cerevisiae deletion strains, locus YFL009W, strain cdc4, active compounds read low): 0.992
- normalized growth (S. cerevisiae deletion strains, locus YFL029C, strain CAK1, active compounds read low): 1.01
- normalized growth (S. cerevisiae deletion strains, locus YFR003C, strain YPI1, active compounds read low): 1.01
- normalized growth (S. cerevisiae deletion strains, locus YFR019W, strain FAB1, active compounds read low): 0.938
- normalized growth (S. cerevisiae deletion strains, locus YFR028C, strain CDC14, active compounds read low): 0.98
- normalized growth (S. cerevisiae deletion strains, locus YGR040W, strain KSS1, active compounds read low): 0.967
- normalized growth (S. cerevisiae deletion strains, locus YGR052W, strain FMP48, active compounds read low): 0.988
- normalized growth (S. cerevisiae deletion strains, locus YGR092W, strain DBF2, active compounds read low): 0.906
- normalized growth [2]: 0.763 (active)
- normalized growth (S. cerevisiae deletion strains, locus YHR079C, strain IRE1, active compounds read low): 0.871
- normalized growth (S. cerevisiae deletion strains, locus YHR082C, strain KSP1, active compounds read low): 1.07
- normalized growth (S. cerevisiae deletion strains, locus YHR205W, strain SCH9, active compounds read low): 0.753
- normalized growth (S. cerevisiae deletion strains, locus YIL147C, strain SLN1, active compounds read low): 0.992
- normalized growth (S. cerevisiae deletion strains, locus YJL095W, strain BCK1, active compounds read low): 0.91
- normalized growth (S. cerevisiae deletion strains, locus YJL128C, strain PBS2, active compounds read low): 1.01
- normalized growth (S. cerevisiae deletion strains, locus YJL157C, strain FAR1, active compounds read low): 0.967
- normalized growth (S. cerevisiae deletion strains, locus YJR016C, strain ILV3, active compounds read low): 0.99
- normalized growth (S. cerevisiae deletion strains, locus YJR066W, strain TOR1 (second series), active compounds read low): 0.934
- normalized growth (S. cerevisiae deletion strains, locus YJR066W, strain TOR1, active compounds read low): 0.986
- normalized growth (S. cerevisiae deletion strains, locus YKL048C, strain ELM1, active compounds read low): 0.985
- normalized growth (S. cerevisiae deletion strains, locus YKL067W, strain YNK1, active compounds read low): 0.939
- normalized growth (S. cerevisiae deletion strains, locus YKL101W, strain HSL1, active compounds read low): 0.934
- normalized growth (S. cerevisiae deletion strains, locus YKL193C, strain SDS22, active compounds read low): 1.02
- normalized growth (S. cerevisiae deletion strains, locus YKL203C, strain TOR2, active compounds read low): 1
- normalized growth (S. cerevisiae deletion strains, locus YLR113W, strain HOG1, active compounds read low): 0.739 (active)
- normalized growth (S. cerevisiae deletion strains, locus YLR133W, strain CKI1, active compounds read low): 0.96
- normalized growth (S. cerevisiae deletion strains, locus YLR403W, strain SFP1, active compounds read low): 0.945
- normalized growth (S. cerevisiae deletion strains, locus YML070W, strain DAK1, active compounds read low): 0.902
- normalized growth (S. cerevisiae deletion strains, locus YMR001C, strain CDC5, active compounds read low): 1.02
- normalized growth (S. cerevisiae deletion strains, locus YMR205C, strain PFK2 (second series), active compounds read low): 0.944
- normalized growth (S. cerevisiae deletion strains, locus YMR277W, strain FCP1, active compounds read low): 1.03
- normalized growth (S. cerevisiae deletion strains, locus YNL006W, strain LST8, active compounds read low): 1.01
- normalized growth (S. cerevisiae deletion strains, locus YNL020C, strain ARK1, active compounds read low): 0.896
- normalized growth (S. cerevisiae deletion strains, locus YNL161W, strain CBK1, active compounds read low): 1.02
- normalized growth (S. cerevisiae deletion strains, locus YNL183C, strain NPR1, active compounds read low): 0.944
- normalized growth (S. cerevisiae deletion strains, locus YNL207W, strain RIO2, active compounds read low): 0.976
- normalized growth (S. cerevisiae deletion strains, locus YNL222W, strain SSU72, active compounds read low): 1.02
- normalized growth (S. cerevisiae deletion strains, locus YNL307C, strain MCK1 (second series), active compounds read low): 0.901
- normalized growth (S. cerevisiae deletion strains, locus YOL078W, strain AVO1, active compounds read low): 1.02
- normalized growth (S. cerevisiae deletion strains, locus YOL136C, strain PFK27, active compounds read low): 0.961
- normalized growth (S. cerevisiae deletion strains, locus YOR061W, strain CKA2, active compounds read low): 0.88
- normalized growth (S. cerevisiae deletion strains, locus YOR119C, strain RIO1, active compounds read low): 1.03
- normalized growth (S. cerevisiae deletion strains, locus YOR231W, strain MKK1, active compounds read low): 0.859
- normalized growth (S. cerevisiae deletion strains, locus YOR329C, strain SCD5, active compounds read low): 1.02
- normalized growth (S. cerevisiae deletion strains, locus YPL031C, strain PHO85, active compounds read low): 0.935
- normalized growth (S. cerevisiae deletion strains, locus YPL153C, strain RAD53, active compounds read low): 0.937
- normalized growth (S. cerevisiae deletion strains, locus YPL204W, strain HRR25, active compounds read low): 0.919
- normalized growth (S. cerevisiae deletion strains, locus YPL209C, strain IPL1, active compounds read low): 1
- normalized growth (S. cerevisiae deletion strains, locus YPL256C, strain CLN2, active compounds read low): 0.858 (active)
- normalized growth (S. cerevisiae deletion strains, locus YPR025C, strain CCL1, active compounds read low): 1.02
- normalized growth (S. cerevisiae deletion strains, locus YPR106W, strain ISR1, active compounds read low): 0.999
- normalized growth (S. cerevisiae deletion strains, locus YPR111W, strain DBF20, active compounds read low): 0.991
- normalized growth (S. cerevisiae deletion strains, strain NNK1, active compounds read low): 0.987
- normalized growth (S. cerevisiae deletion strains, strain TSCII, active compounds read low): 0.995

SMILES: COc1ccc(CN(Cc2ccc(OC)cc2)C(=O)c2cccs2)cc1
- normalized growth [3]: 0.976
- normalized growth [4]: 0.974
- normalized growth (S. cerevisiae deletion strains, locus YCL061C, strain MRC1, active compounds read low): 1.01
- normalized growth [1]: 0.969
- normalized growth [5]: 0.974
- normalized growth [6]: 0.98
- normalized growth [7]: 0.974
- normalized growth [8]: 1
- normalized growth (S. cerevisiae deletion strains, locus YGR229C, strain SMI1, active compounds read low): 0.976
- normalized growth [2]: 0.971
- normalized growth [9]: 0.959
- normalized growth [10]: 0.994
- normalized growth [11]: 0.976
- normalized growth [12]: 0.92
- normalized growth [13]: 0.99
- normalized growth [14]: 0.97
- normalized growth [15]: 0.925
- normalized growth [16]: 0.953
- normalized growth [17]: 0.992
- normalized growth [18]: 1.01
- normalized growth (S. cerevisiae deletion strains, locus YMR307W, strain GAS1, active compounds read low): 0.812
- normalized growth (S. cerevisiae deletion strains, locus YNL128W, strain TEP1, active compounds read low): 0.973
- normalized growth [19]: 0.993
- normalized growth [20]: 0.973
- normalized growth [21]: 0.994
- normalized growth [22]: 0.931
- normalized growth (S. cerevisiae deletion strains, locus YOL006C, strain TOP1, active compounds read low): 0.95
- normalized growth [23]: 0.945
- normalized growth [24]: 0.995
- normalized growth [25]: 0.952
- normalized growth (S. cerevisiae strains, strain wild type, active compounds read low): 0.976

SMILES: CCCCCCCC1CC/C(=C\c2ccc(/C=C3\CCC(CCCCCCC)C3=O)cc2)C1=O (stereo not drawn)
- normalized growth [3]: 1.01
- normalized growth [4]: 1.01
- normalized growth [1]: 0.985
- normalized growth [5]: 1.01
- normalized growth [6]: 0.936
- normalized growth [7]: 0.999
- normalized growth [8]: 0.998
- normalized growth [2]: 1.07
- normalized growth [9]: 1.01
- normalized growth (S. cerevisiae deletion strains, locus YJL187C, strain SWE1, active compounds read low): 1.01
- normalized growth [10]: 1.01
- normalized growth [11]: 1.04
- normalized growth [12]: 1.05
- normalized growth [13]: 1.01
- normalized growth [14]: 1.02
- normalized growth [15]: 1.04
- normalized growth [16]: 0.979
- normalized growth [17]: 1
- normalized growth [18]: 1.01
- normalized growth [19]: 1
- normalized growth [20]: 1.04
- normalized growth [21]: 0.994
- normalized growth [22]: 1
- normalized growth [23]: 0.97
- normalized growth [24]: 0.978
- normalized growth [25]: 1.03
